Rows were chosen to be rich in hits. Some 2.6% of all compounds tested hit in one or more screens of this group.
eIF4H inh: inhibitors of RNA binding by human eIF4H | inhibition, % at 35 µM | eIF4H fluorescence polarization binding assay | AID 2012 | 290,000 tested, 0.94% active;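 note: calls also rest on retests at 20 µM and on dose response follow-up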
PABP polyA inh: blocks human PABP binding to poly(A) RNA; inhibition, % at 35 µM; 290,000 tested, 1% active; AID 2014; fluorescence polarization;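 note: calls also rest on retests at 20 µM and on dose response follow-up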
PHOSPHO1 inh: blocks human PHOSPHO1 phosphatase activity | Q8TCT1 | recombinant PHOSPHO1, absorbance phosphatase assay | inhibition, % at 13.3 µM | 290,000 tested, 1.1% active | AID 1565; in the data active = inhibition above about 60%
Target sequence (Q8TCT1 whole entry, looked up): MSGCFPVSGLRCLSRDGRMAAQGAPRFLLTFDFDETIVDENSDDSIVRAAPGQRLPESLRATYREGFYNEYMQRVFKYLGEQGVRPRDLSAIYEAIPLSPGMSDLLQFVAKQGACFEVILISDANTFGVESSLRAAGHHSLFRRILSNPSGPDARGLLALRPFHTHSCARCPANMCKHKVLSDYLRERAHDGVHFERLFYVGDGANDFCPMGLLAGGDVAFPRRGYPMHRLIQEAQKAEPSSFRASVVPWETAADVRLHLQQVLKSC
CRFR2-BP antag: blocks CRF-induced signaling of the CRF-BP/CRF-R2 complex. AID 588475. HEK293 CRF-R2/CRF-BP, CRF-induced calcium fluorescence. 350,000 tested, 0.59% active. inhibition, % at 11.8 µM;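 active = inhibition of the ligand-induced calcium signal above about 50% at the single tested concentration, limit read from the data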
MLLE-PAM2 inh: blocks PAM2 peptide binding to the PABP1 MLLE domain; GST-MLLE / FITC-PAM2 fluorescence polarization; inhibition, % at 20 µM; 360,000 tested, 0.36% active; in the data active = inhibition above about 35%, passing the limit was not always enough
Large screens that a line does not name were inactive. Unless noted, the rule behind the calls is not given here.

Cc1ccc(NC(=O)CN2C(=O)S/C(=C\c3cccn3-c3cccc(C(=O)O)c3)C2=O)cc1C	PABP polyA inh 32
Cc1nc2nc(SCC(=O)c3cccc([N+](=O)[O-])c3)[nH]c2cc1Br	CRFR2-BP antag 67
OC[C@@H]1CN(Cc2ccc(-c3ccccc3)cc2)C[C@H](n2cnc3c(NC4CC4)ncnc32)O1	none (no result: eIF4H inh, PABP polyA inh, PHOSPHO1 inh, CRFR2-BP antag)
Cc1ccc(NC(=O)c2sc3ncn(CC(=O)N4CCN(c5ccccn5)CC4)c(=O)c3c2C)cc1F	none
CCOC(=O)C1=C(Cc2ccc(C)cc2)C(=O)c2ccccc2C1=O	none (no result: CRFR2-BP antag, MLLE-PAM2 inh)
CNC(=O)/C(C#N)=C\c1ccc(CNS(=O)(=O)c2ccc(Cl)cc2)o1	PABP polyA inh 62
NC(=O)c1c(N)sc2c1CCCCC2	PHOSPHO1 inh 97
CCN(CC)c1ccc(NC(=O)c2cc(Cl)ccc2OC)cc1	PHOSPHO1 inh 75.8
COc1ccccc1NC(=O)N(C)C[C@H]1Oc2ncc(Br)cc2C(=O)N([C@H](C)CO)C[C@H]1C	none (no result: eIF4H inh, PABP polyA inh, PHOSPHO1 inh)
CCc1nc2c(OCc3ccc4c(c3)OCO4)cccn2c1N(C=O)Cc1ccc(OC)cc1	none (no result: eIF4H inh, PABP polyA inh, PHOSPHO1 inh, CRFR2-BP antag)
OCc1cccc(-c2cnc3c(Nc4cccc(OC(F)(F)C(F)F)c4)nccn23)c1	none (no result: eIF4H inh, PABP polyA inh, PHOSPHO1 inh, CRFR2-BP antag)
COc1ccc(NC(=O)CN2C(=O)S/C(=C/c3cccn3-c3ccc(C(=O)O)cc3)C2=O)cc1	eIF4H inh 87, PABP polyA inh 80 (no result: CRFR2-BP antag)
COc1cc(Nc2nc3c(N)cc(C(F)(F)F)cc3nc2-c2ccccc2)cc(OC)c1OC	none (no result: eIF4H inh, PABP polyA inh, PHOSPHO1 inh)
Cc1ccc(C(CC(=O)NCc2ccco2)c2ccc(OC(C)C)cc2)cc1 (stereo not drawn)	CRFR2-BP antag 50.7 (no result: eIF4H inh, PABP polyA inh, PHOSPHO1 inh)
Cn1c(=O)c2c(ncn2CC(=O)N/N=C/C=C/c2ccco2)n(C)c1=O	eIF4H inh 99, PABP polyA inh 102
CCc1cc[n+](-c2nc([O-])sc2C=O)cc1	eIF4H inh inconclusive, PABP polyA inh inconclusive, PHOSPHO1 inh 79
O=C1C(Cl)=C(Nc2ccc(O)cc2)C(=O)c2ccccc21	CRFR2-BP antag 86.5
CC1(c2ccccc2)CC(C)(C)N2C(=O)/C(=C3\SC(=S)NC3=O)c3cccc1c32 (stereo not drawn)	CRFR2-BP antag 54
Cc1ccccc1OCc1nc2ccc(S(=O)(=O)N3CCOCC3)cc2[nH]1	PHOSPHO1 inh 98
CCOC(=O)C1(Cc2cccc(OC)c2)CCCN(Cc2nccn2CC)C1 (stereo not drawn)	PHOSPHO1 inh 60
Cc1ccc(S(=O)(=O)N2CCCCC2)cc1NC(=O)Cn1c(=O)cnc2ccccc21	PHOSPHO1 inh 60
O=C(CCn1nnc2ccccc21)N1CCN(c2ccccc2)CC1	CRFR2-BP antag 95
COc1ccc(-n2cc(CNCCc3nc(C)cc(C)n3)c(-c3ccccc3Cl)n2)cc1	none
CCCCNC(=S)N(C)/N=C/c1c(C)[nH]c2ccccc12	eIF4H inh 50
COCCNC(=S)Nc1ccc2nsnc2c1	none
Cc1ccc2nc(/C(C#N)=C\c3ccc(Oc4ccc(C(F)(F)F)cc4[N+](=O)[O-])cc3)[nH]c2c1	eIF4H inh 76.0, PABP polyA inh active
COc1ccccc1CNC(=O)Nc1nc(C(N)CCc2ccccc2)cs1 (stereo not drawn)	none (no result: eIF4H inh, PABP polyA inh, PHOSPHO1 inh, CRFR2-BP antag)
Cc1nc2c(OCc3ccc(C#N)cc3)cccn2c1N(C)C(=O)CCC1CCCC1	none (no result: eIF4H inh, PABP polyA inh, PHOSPHO1 inh, CRFR2-BP antag)
CCOC(=O)C1=C(Cc2ccc(OC)cc2)C(=O)c2ccccc2C1=O	eIF4H inh inconclusive, PABP polyA inh inconclusive, PHOSPHO1 inh 71
CC(C)(C)S(=O)N1Cc2cc(C(=O)N3CCc4ccccc4C3)nc(-c3cccc(-c4cccnc4)c3)c2[C@@H]1CCO (stereo partly drawn)	none (no result: eIF4H inh, PABP polyA inh, PHOSPHO1 inh, CRFR2-BP antag)
Cc1cccc(N2CCN(C(=O)c3ccccn3)CC2C)c1 (stereo not drawn)	eIF4H inh inconclusive, PABP polyA inh 2.3
CCOC(=O)CCCCCC(=O)Nc1ccc2c(c1)C(=O)N([C@@H](C)CO)C[C@H](C)[C@H](CN(C)C(=O)Nc1ccc(F)cc1)OCCCC[C@H](C)O2	none (no result: eIF4H inh, PABP polyA inh, PHOSPHO1 inh)
CN(C)/C=C1/C=C(c2ccccc2)OC1=O	none
Cc1ccc2nc3c(cc(C(=O)NC4CCS(=O)(=O)C4)n3Cc3ccccc3)c(=O)n2c1 (stereo not drawn)	PHOSPHO1 inh 61.6
Cc1ccn(C)c(=N)c1	eIF4H inh active, PABP polyA inh 67
CN1C(=O)N(C)c2ccc(C=O)c3cccc1c23	eIF4H inh inconclusive, MLLE-PAM2 inh 58.1
COc1ccccc1NC(=S)NNC(=O)c1ccc(O)cc1	PHOSPHO1 inh 71
Nc1c(C(=O)NCc2ccco2)sc2nc3c(cc12)C(=O)CCC3	eIF4H inh 89, PABP polyA inh 76
O=C(Nc1ccccc1)Nc1ccccc1NS(=O)(=O)c1cccs1	none
O=C(CNC(=O)c1ccccc1)NCC(=O)OCc1ccccc1Cl	PHOSPHO1 inh 60
O=c1[nH]c(-c2ccncc2)nc2ccccc12	PHOSPHO1 inh 98
CCN(CC)c1ccc(NC(=S)NC(=O)c2ccco2)cc1	none
CCOC(=O)c1c(C)[nH]c2cc(Br)c(O)cc12	none
C=CCn1c(SCC(=O)Nc2cc(C)on2)nnc1-c1ccncc1	none (no result: eIF4H inh, PABP polyA inh, PHOSPHO1 inh)
COc1ccc(NC(=O)CSc2ccccc2)cn1	MLLE-PAM2 inh 42
Fc1cccc(CO/N=C/c2c(-c3ccccc3)nc3ccc(Cl)cn23)c1	none
CCN(CC)C(=O)C1=C(C)N(Cc2ccc(OC)cc2)C(=O)C(CC(=O)NCC2CCCCC2)C1 (stereo not drawn)	none (no result: eIF4H inh, PABP polyA inh, PHOSPHO1 inh)
CC(C)=CCC[C@H](C)C[C@@H]1CC2=C(C(=O)OC(C)(C)O2)[C@H](c2ccc(Cl)cc2)O1	none (no result: eIF4H inh, PABP polyA inh, PHOSPHO1 inh, CRFR2-BP antag)
CC1=C(C#N)c2nc(N)c(C#N)c(C)c2/C1=C\c1ccc(-c2ccccc2C(=O)O)o1	eIF4H inh 86, PABP polyA inh 65
Cc1c(Cl)ccc2c(C(N)=O)cc(-c3ccccn3)nc12	none
Nc1cc(C(=O)O)ccc1Sc1ccccc1C(=O)O	PHOSPHO1 inh 62.8
CCc1ccc([C@@H]2CC(=O)[C@@H]3CN(S(=O)(=O)c4ccccc4)[C@H](c4ccc(OC)cc4)C[C@@H]3N2S(=O)(=O)c2ccc(C)cc2)cc1	none (no result: eIF4H inh, PABP polyA inh, PHOSPHO1 inh, CRFR2-BP antag)
O=C(NCc1ccco1)c1c2c(nc3ccccc13)CCC2	eIF4H inh 89, PABP polyA inh 82, PHOSPHO1 inh 72
O=C(Nc1nnc(COc2ccc(Cl)cc2)s1)c1cccs1	PHOSPHO1 inh 80.2
CC(=O)Cc1cc(O)c2ccccc2c1OC(=O)c1ccc(Br)cc1	CRFR2-BP antag 67.6
Cc1ccc(C)c(NC(=S)NNC(=O)c2csc3c2CCCC3)c1	none
COC(=O)c1ccc(NC(=O)CS(=O)(=O)Cc2ccccc2)cc1	none
O=C1c2ccc(-c3ccc4c(c3)C(=O)N(CCCO)C4=O)cc2C(=O)N1CCCO	none
COc1cccc(CN2CCC(C)(Oc3cccc(Cl)c3)C2)c1OC (stereo not drawn)	none (no result: eIF4H inh, PABP polyA inh, PHOSPHO1 inh, CRFR2-BP antag)
COc1ccc(C(=O)NC(=S)NC2CCSC2=O)cc1 (stereo not drawn)	MLLE-PAM2 inh 38.4
O=C(NC(c1ccccc1)c1ccc2ccccc2n1)C1CCN(Cc2ccc(Cl)c(Cl)c2)CC1 (stereo not drawn)	none (no result: eIF4H inh, PABP polyA inh, PHOSPHO1 inh, CRFR2-BP antag)
CCc1c(C)sc(NC(=O)c2cc(C3CC3)on2)c1C#N	MLLE-PAM2 inh 36.4
